# The source made the active and inactive calls.
# Experiments:
# [1] = test system: PRMT1 (protein arginine N-methyltransferase 1); experiment: PRMT1 binders on small-molecule microarrays, primary screen, biochemical, small-molecule microarray, 635 nm fluorescence (AID 1088); settings: small-molecule microarray binding, higher = more signal;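 further: binding of Prmt1 protein to compounds spotted on small-molecule microarray slides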
# [2] = yeast growth modulation, basal conditions, primary screen, YJM789 clinical isolate, OD600, 24 h (AID 1089);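 further: growth of clinical yeast isolate S. cerevisiae YJM 789 seeded 1000 cells per well; test concentration not given here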; settings: S. cerevisiae YJM789 growth, higher = more signal, called active from +8 up or from −8 down
# [3] = fission yeast growth modulation, primary screen, strain 972, OD600, 24 h, no modulator (AID 1090);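 further: basal condition with compound alone and no growth modifier present; test concentration not given here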; settings: S. pombe 972 growth, higher = more signal, called active from +8 up or from −8 down
# [4] = S. cerevisiae growth modulation with rapamycin, primary screen, strain BY4716, OD600, 96 h (AID 1091); settings: higher = more signal, called active from +8 up or from −8 down; further: test concentration not given here
# [5] = molecular target: Torsin-1A-interacting protein 2 (Homo sapiens) (UniProt Q8NFQ8); experiment: LULL1 binders on small-molecule microarray, primary screen, cell lysate, human LULL1 lysate, 635/667 nm fluorescence (AID 1092); settings: hLULL1 lysate binding, 635 nm fluorescence, higher = more signal;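 further: probe is lysate of COS7 cells overexpressing human LULL1; score merges per-feature 667 nm fluorescence with signal-to-noise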
# [6] = E. coli growth modulation, two-sided OD650, primary screen, E. coli filamentation project, strain DRC41, 24 h (AID 1093); settings: OD650, 24 h, higher = more signal, called active from +8 up or from −8 down;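 further: MC1000 strain lacking acrAB efflux and sulA so SOS filamentation is blocked; test concentration not given here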
# [7] = small-molecule microarray binders of probe aLefty2, primary screen, biochemical, biotinylated probe, 635/667 nm fluorescence (AID 1094); settings: higher = more signal;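 further: score merges spot fluorescence near 667 nm with spot signal-to-noise ratio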
# [8] = test system: Noggin (protein binding on small-molecule microarray); experiment: Noggin binders on small-molecule microarray, primary screen, biochemical, 635/667 nm fluorescence (AID 1095); settings: 635 nm fluorescence, higher = more signal;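 further: score merges 667 nm feature fluorescence with signal to noise over triplicate slides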
# [9] = molecular target: Neurogenic locus notch homolog protein 3 (Homo sapiens) (UniProt Q9UM47); experiment: NOTCH3 binders on small-molecule microarray, primary screen, biochemical, 635/667 nm fluorescence (AID 1096); settings: NOTCH3 binding, 635 nm fluorescence, higher = more signal
# [10] = small-molecule microarray binders of probe aEGFR, primary screen, biochemical, biotinylated probe, 635/667 nm fluorescence (AID 1097); settings: higher = more signal;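 further: probe is a biotinylated anti-EGFR antibody binding compounds printed on slides; score combines fluorescence near 667 nm and signal to noise of each spot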
# Neurogenic locus notch homolog protein 3 (Homo sapiens), sequence (Q9UM47 whole entry, looked up): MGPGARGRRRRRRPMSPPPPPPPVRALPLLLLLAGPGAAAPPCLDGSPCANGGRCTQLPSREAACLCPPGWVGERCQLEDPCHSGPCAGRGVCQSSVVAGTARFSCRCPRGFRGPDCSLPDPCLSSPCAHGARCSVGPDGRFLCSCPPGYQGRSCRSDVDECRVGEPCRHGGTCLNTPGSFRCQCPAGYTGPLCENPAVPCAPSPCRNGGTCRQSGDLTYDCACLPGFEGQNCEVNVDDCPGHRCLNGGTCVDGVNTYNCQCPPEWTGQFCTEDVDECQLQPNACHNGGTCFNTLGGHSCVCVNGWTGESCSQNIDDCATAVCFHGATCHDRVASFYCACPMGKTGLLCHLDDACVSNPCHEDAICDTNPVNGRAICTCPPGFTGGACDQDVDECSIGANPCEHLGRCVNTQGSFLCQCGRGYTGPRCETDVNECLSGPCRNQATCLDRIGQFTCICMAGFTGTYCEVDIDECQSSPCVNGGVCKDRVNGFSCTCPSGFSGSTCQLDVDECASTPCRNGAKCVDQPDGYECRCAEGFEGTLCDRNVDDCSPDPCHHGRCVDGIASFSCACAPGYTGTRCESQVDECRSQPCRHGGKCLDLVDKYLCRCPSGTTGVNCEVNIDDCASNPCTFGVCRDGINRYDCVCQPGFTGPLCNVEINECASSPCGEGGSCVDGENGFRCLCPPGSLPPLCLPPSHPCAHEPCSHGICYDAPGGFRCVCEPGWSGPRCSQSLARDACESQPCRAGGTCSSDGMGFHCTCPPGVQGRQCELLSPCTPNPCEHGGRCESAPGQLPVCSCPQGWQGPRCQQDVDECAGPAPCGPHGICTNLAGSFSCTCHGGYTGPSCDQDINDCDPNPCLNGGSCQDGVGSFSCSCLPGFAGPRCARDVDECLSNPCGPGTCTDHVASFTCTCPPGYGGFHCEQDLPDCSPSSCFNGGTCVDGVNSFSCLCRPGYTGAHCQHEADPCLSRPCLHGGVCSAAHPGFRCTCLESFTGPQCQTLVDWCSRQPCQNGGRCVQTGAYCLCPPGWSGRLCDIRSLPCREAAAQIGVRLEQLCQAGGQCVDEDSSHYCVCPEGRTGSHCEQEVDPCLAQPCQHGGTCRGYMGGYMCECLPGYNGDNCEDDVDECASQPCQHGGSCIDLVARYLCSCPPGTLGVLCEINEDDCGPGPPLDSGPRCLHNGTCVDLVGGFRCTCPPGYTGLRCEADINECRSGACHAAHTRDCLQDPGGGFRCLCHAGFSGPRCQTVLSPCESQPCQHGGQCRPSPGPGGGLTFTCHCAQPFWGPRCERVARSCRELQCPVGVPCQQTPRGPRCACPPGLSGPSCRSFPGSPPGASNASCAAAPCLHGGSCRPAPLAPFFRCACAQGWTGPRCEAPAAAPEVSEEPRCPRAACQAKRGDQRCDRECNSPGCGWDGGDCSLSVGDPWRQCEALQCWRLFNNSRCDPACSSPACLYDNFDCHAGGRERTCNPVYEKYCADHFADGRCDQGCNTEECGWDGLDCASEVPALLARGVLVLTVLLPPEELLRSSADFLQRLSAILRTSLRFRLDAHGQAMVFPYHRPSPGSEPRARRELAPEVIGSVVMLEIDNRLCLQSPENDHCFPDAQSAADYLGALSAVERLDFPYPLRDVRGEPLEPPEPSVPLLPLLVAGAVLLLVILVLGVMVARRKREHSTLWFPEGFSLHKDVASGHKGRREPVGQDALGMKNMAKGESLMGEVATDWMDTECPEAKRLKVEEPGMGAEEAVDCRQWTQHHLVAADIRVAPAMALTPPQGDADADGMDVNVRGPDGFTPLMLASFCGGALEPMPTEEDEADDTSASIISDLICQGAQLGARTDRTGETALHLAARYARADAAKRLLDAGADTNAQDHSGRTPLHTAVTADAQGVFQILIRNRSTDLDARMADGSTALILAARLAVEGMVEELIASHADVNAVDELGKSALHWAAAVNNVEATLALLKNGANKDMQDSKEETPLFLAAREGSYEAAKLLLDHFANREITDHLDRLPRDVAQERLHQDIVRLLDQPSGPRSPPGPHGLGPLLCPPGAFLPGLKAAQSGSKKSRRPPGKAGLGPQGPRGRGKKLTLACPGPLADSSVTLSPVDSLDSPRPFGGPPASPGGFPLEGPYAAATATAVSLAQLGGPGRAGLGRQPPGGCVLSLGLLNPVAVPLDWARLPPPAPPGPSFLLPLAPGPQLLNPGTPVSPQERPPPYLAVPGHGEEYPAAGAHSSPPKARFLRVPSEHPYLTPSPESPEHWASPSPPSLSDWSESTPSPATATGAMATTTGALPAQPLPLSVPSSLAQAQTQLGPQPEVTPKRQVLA
# Torsin-1A-interacting protein 2 (Homo sapiens), sequence (Q8NFQ8 whole entry, looked up): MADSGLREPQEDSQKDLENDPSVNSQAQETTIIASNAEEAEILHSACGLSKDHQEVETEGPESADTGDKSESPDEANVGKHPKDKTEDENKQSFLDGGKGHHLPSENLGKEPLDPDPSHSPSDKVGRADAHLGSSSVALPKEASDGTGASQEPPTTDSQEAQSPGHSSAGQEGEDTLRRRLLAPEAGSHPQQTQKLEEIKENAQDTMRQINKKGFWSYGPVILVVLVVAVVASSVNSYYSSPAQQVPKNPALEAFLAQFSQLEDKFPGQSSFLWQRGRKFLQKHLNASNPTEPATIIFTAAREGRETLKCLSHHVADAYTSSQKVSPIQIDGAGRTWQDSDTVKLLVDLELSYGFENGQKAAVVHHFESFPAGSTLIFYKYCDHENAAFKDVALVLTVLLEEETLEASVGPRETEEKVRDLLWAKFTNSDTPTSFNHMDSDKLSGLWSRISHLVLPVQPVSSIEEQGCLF
SMILES,composite z-score [1],z-score [2],z-score [3],z-score [4],composite z-score [5],z-score [6],composite z-score [7],composite z-score [8],composite z-score [9],composite z-score [10]
CCOC(=O)C[C@H]1[C@H](OC(=O)c2ccc(C(=O)c3ccccc3)cc2)[C@@H](NC(=O)c2ccccc2)c2cc(OCCCO)ccc2N1C(=O)c1ccccc1,0.844,-0.178 (inactive),0.801 (inactive),-0.536 (inactive),1.72,-0.448 (inactive),-0.0154,0.508,1.01,0.121
CCCNC(=O)[C@@]1(Sc2ccc(C)cc2)CC(=O)N(Cc2ccccc2C(F)(F)F)[C@@H]1c1ccc(CO)cc1I,1.53,-0.36 (inactive),-2.45 (inactive),0.283 (inactive),2.19,-1.57 (inactive),-0.0125,0.932,0.958,-0.0435
COCCOC(=O)N1C(=O)[C@@]2(c3ccccc31)[C@H](C(=O)N1CCc3cc(OC)c(OC)cc3C1)[C@H]1C(=O)O[C@H](c3ccccc3)[C@H](c3ccccc3)N1[C@@H]2c1ccc(O)cc1,1.51,-0.654 (inactive),0.194 (inactive),1.8 (inactive),2.85,2.31 (inactive),0.206,1.39,0.806,0.0383
O=C(O)[C@H](Cc1ccccc1)n1cc(-c2ccccc2)nn1,0.112,0.306 (inactive),0.865 (inactive),0.173 (inactive),1.03,-0.741 (inactive),-0.0592,0.197,0.185,0.119
O=C1[C@H]2C=C(Br)[C@H](C[C@@H]2OCCCCCCO)[C@@]12CO2,-0.729,0.335 (inactive),-1.29 (inactive),1.32 (inactive),-0.283,-1.74 (inactive),0.0183,0.387,-0.615,-0.131
C[N+](C)(C)CCCC[C@@H]1NC(=O)[C@H]2C[C@@H](C(=O)NCCCCCCNC(=O)CS)[C@@H](c3ccc(O)cc3)N2C1=O,-0.27,-0.304 (inactive),0.481 (inactive),-0.344 (inactive),0.908,0.138 (inactive),-0.17,0.395,-1.06,-0.126
CCCCCCc1nc(-c2ccc(-c3ccc(Cl)c(Cl)c3)o2)c(C)c2c1[Si](C(C)C)(C(C)C)OC2,0.337,-0.972 (inactive),-3.62 (inactive),0.0962 (inactive),0.703,-0.0336 (inactive),-0.259,-0.123,-0.243,-0.233
CCCCCCc1nc(-c2ccc(-c3ccc(Cl)c(Cl)c3)o2)cc2c1[Si](C(C)C)(C(C)C)O[C@H]2c1ccccc1,0.287,-0.124 (inactive),-0.45 (inactive),-1.35 (inactive),0.424,0.488 (inactive),-0.196,0.0792,-0.34,-0.249
COc1cc2c(cc1OC)CN(C(=O)[C@H]1[C@@H]3C(=O)O[C@@H](c4ccccc4)[C@@H](c4ccccc4)N3[C@@H](c3ccccc3OCCO)[C@]13C(=O)Nc1ccc(C#CCCO)cc13)CC2,1.52,2.11 (inactive),-0.0834 (inactive),3.66 (inactive),1.61,-0.302 (inactive),-0.0499,1.71,1.02,-0.0531
[N-]=[N+]=Nc1ccccc1[C@H]1OC(c2ccc(OCCCO)cc2)=N[C@@]1(Cc1ccccc1)C(=O)N1CCOCC1,1.46,-1.44 (inactive),-1.02 (inactive),1.91 (inactive),3.23,0.551 (inactive),0.275,0.449,1.15,0.0881
COc1ccc(C(O)C2C=CC3C(=O)N(C)C(=O)C3N2N(c2ccccc2)c2ccccc2)c2ccccc12 (stereo not given),0.474,0.388 (inactive),0.954 (inactive),0.375 (inactive),-0.124,-1.27 (inactive),0.242,0.575,0.563,-0.0283
COC(=O)c1c(CC[C@@H](CO)NC(=O)N[C@@H](Cc2ccccc2)Cn2cc(-c3ccccn3)nn2)oc(C(=O)N2CCOCC2)c1C(=O)OC,0.278,0.503 (inactive),0.82 (inactive),-0.593 (inactive),0.843,-0.613 (inactive),-0.124,0.227,0.495,-0.183
C=CC[C@]1(C(=O)N2CCOCC2)N=C(c2ccc(OCCCO)cc2)O[C@H]1c1ccccc1N=[N+]=[N-],1.54,-0.0233 (inactive),-1.22 (inactive),0.206 (inactive),3.45,0.734 (inactive),0.405,0.752,1.11,-0.0406
O=C(O)C1N=C(c2ccc(OCCCO)cc2)N(c2ccccc2)O1 (stereo not given),1.49,-0.371 (inactive),0.651 (inactive),-0.377 (inactive),2.03,0.281 (inactive),0.0399,0.306,0.12,-0.0828
COc1ccc([Si](C)(C)[C@@H]2[C@@H](CCO)O[C@]3(C(=O)N(Cc4cccc(N5CCOC5=O)c4)c4ccccc43)[C@H]2C)cc1,1.42,4.03 (inactive),0.643 (inactive),37.8 (active),0.97,0.516 (inactive),-0.0357,0.825,0.797,-0.0564
O=C1OCC=C[C@H]2OC34C=CCN(Cn5nnc6ccccc65)C(=O)[C@H]3N(CCCCCO)C(=O)[C@@H]4[C@@H]12 (stereo not given in full),-0.0541,-0.314 (inactive),0.421 (inactive),-0.582 (inactive),2.81,1.65 (inactive),0.484,-0.525,-0.475,-0.108
CO[C@H]1O[C@H](CO)[C@@H](OC(=O)Nc2ccccc2)[C@@H]2OC(=O)[C@@H](Cc3ccc4ccccc4c3)C/C=C/C[C@H](Cc3ccc4ccccc4c3)C(=O)O[C@@H]12,1.47,-1.38 (inactive),-1.57 (inactive),1.55 (inactive),2.35,2.64 (inactive),-0.0403,0.369,0.977,-0.0449
C=C(/C(=C/C[C@H](OC(=O)c1ccncc1)c1ccc(OCCO)cc1)c1cc(C(=O)OC)ccc1OC)C(C)C,1.03,0.236 (inactive),-1.26 (inactive),-0.359 (inactive),1.73,1.09 (inactive),-0.072,0.609,0.381,0.122
COc1ccc([Si](C)(C)[C@H]2[C@H](CC(=O)N3CCC[C@H]3CO)O[C@@]3(C(=O)N(Cc4cccc(N5CCOC5=O)c4)c4ccccc43)[C@@H]2C)cc1,1.55,-1.53 (inactive),0.239 (inactive),-1.71 (inactive),1.02,1.78 (inactive),-0.23,1.28,1.11,-0.0271
O=C1OCCC=C[C@H]2OC34C=CCN(c5ccc(Cl)cc5)C(=O)[C@H]3N(CCCO)C(=O)[C@@H]4C12 (stereo not given in full),-0.827,-0.0304 (inactive),-1.36 (inactive),0.0341 (inactive),-1.28,1.31 (inactive),0.0058,-0.469,-0.792,-0.116
COCCCNC(=O)[C@@]1(Cc2ccccc2)N=C(c2ccc(OCCCO)cc2)O[C@H]1c1ccccc1CN=[N+]=[N-],1.56,-0.201 (inactive),0.351 (inactive),0.463 (inactive),3.16,1.06 (inactive),0.277,0.445,1.05,0.163
CCOC(=O)C[C@H]1[C@H](OC(=O)c2ccc(-c3ccccc3)cc2)[C@@H](NC(=O)c2ccccc2)c2cc(OCCCO)ccc2N1C(=O)Cc1ccc(OC)cc1,-0.719,0.883 (inactive),-0.414 (inactive),1.45 (inactive),0.734,0.258 (inactive),-0.192,0.23,-0.712,-0.21
O=C1O[C@H](c2ccccc2)[C@H](c2ccccc2)N2[C@H]1[C@@H](C(=O)NC[C@H](O)c1ccccc1)[C@]1(C(=O)Nc3ccccc31)[C@H]2c1ccc(O)cc1,1.39,0.754 (inactive),0.817 (inactive),1.7 (inactive),2.56,-0.408 (inactive),-0.134,0.798,0.608,-0.108
COC(=O)C(CC#Cc1ccc2c(c1)[C@]1(C(=O)N2)[C@H](c2ccccc2OCCO)N2[C@H](c3ccccc3)[C@H](c3ccccc3)OC(=O)[C@H]2[C@@H]1C(=O)O)C(=O)OC,1.57,2.46 (inactive),0.521 (inactive),-0.188 (inactive),2.37,0.871 (inactive),0.264,0.793,0.691,-0.0032
CN(C)C(=O)[C@]1(Cc2ccccc2)N=C(c2ccc(OCCCO)cc2)O[C@@H]1c1ccccc1N=[N+]=[N-],1.56,-0.305 (inactive),-0.655 (inactive),1.06 (inactive),2.84,0.841 (inactive),0.141,1.35,1.12,0.438
COC(=O)C(CC#Cc1ccc2c(c1)[C@]1(C(=O)N2)[C@H](c2ccccc2OCCO)N2[C@H](c3ccccc3)[C@H](c3ccccc3)OC(=O)[C@H]2[C@@H]1C(N)=O)C(=O)OC,1.27,1.31 (inactive),-0.117 (inactive),3.7 (inactive),2.93,1.13 (inactive),1.11,0.0814,0.895,0.656
COC(=O)[C@]1(Cc2ccccc2)N=C(c2ccc(OCCCO)cc2)O[C@@H]1c1ccccc1N=[N+]=[N-],1.52,-0.701 (inactive),-1.01 (inactive),24.6 (active),1.82,-0.604 (inactive),-0.0389,1.15,0.58,-0.0987
[N-]=[N+]=Nc1ccccc1C[C@@]1(C(=O)N2CCCCC2)N=C(c2ccc(OCCCO)cc2)O[C@@H]1c1ccccc1,1.14,-1.96 (inactive),-2.65 (inactive),0.737 (inactive),2.97,2.76 (inactive),0.101,0.0588,1.04,-0.0382
O=C1[C@@]23C=C(Br)[C@H](C[C@@H]2COC3)[C@]12CO2,-1.63,-0.241 (inactive),-9 (active),0.403 (inactive),0.246,-0.366 (inactive),-0.14,-1.31,-1.5,-0.272

# From PubChem BioAssay
